AmpC nodet inh – Promiscuous and Specific Inhibitors of AmpC Beta-Lactamase (assay without detergent); AmpC nitrocefin hydrolysis, absorbance 480 nm, no detergent; 71,000 tested, 1.8% active; Potency, µM (doses to about 28.7 µM), without a hit: at the highest dose activity change, negative = inhibition; note: % of control where 0% means no effect
Target sequence (P00811 whole entry, looked up): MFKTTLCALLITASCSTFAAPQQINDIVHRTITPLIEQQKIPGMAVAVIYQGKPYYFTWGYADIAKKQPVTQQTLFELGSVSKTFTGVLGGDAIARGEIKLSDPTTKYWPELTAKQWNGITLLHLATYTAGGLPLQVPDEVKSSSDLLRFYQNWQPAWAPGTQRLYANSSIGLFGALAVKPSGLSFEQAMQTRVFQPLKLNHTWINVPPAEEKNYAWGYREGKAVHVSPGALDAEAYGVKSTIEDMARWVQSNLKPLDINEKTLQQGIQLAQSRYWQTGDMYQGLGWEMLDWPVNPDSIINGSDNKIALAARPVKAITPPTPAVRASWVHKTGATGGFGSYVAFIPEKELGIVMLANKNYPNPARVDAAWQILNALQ
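AmpC in 20 mM phosphate buffer pH 7.0 was preincubated 15 min at room temperature with compounds. Nitrocefin (800 uM stock) was then added and hydrolysis followed at 480 nm every 20 s for 4 min.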
AmpC inh det – Promiscuous and Specific Inhibitors of AmpC Beta-Lactamase (assay with detergent); P00811; purified AmpC, nitrocefin hydrolysis with detergent; Potency, µM (highest dose often 28.7 µM), without a hit: at the top dose activity change, negative = inhibition; 71,000 tested, 0.09% active; active = well fitted curve in the direction sought with a large enough effect; inconclusive = small, poorly fitted or top-dose-only effect; note: % is set by controls: 0 for no effect and ±100 for the full control effect
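E. coli AmpC (5.3 nM) in 20 mM phosphate pH 7.0 with 0.01% Triton X-100, preincubated 15 min RT with compound; nitrocefin (2 uL of 800 uM stock) hydrolysis followed by 480 nm absorbance every 20 s over 4 min.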
Anthrax LT inh – qHTS Assay for Anthrax Lethal Toxin Internalization; AID 912, 2007; Potency, µM (top dose mostly 40 µM), inactives show at the top dose activity change, negative = inhibition, actives largely listed as inhibitors; 70,000 tested, 0.67% active; Cells, anthrax lethal toxin internalization, FRET ratio (460/530); note: % is set by controls: 0 for no effect and ±100 for the full control effect; nearly all actives have a fitted effect of over 50% in size
SmPrx2 inh – Schistosoma Mansoni Peroxiredoxins (Prx2) | S. mansoni Prx2 activity coupled to TGR/GSH (TGR is thioredoxin glutathione reductase), NADPH fluorescence loss, qHTS | Potency, µM | AID 448, 2006 | 65,000 tested, 0.07% active | Schistosoma mansoni peroxiredoxin 2 (Prx2)
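Prx2 inhibition was measured as reduced NADPH consumption when electrons flowed from NADPH through TGR and glutathione to Prx2 and H2O2. Plates were read kinetically over 8 min; enzyme reagents were held at 4 deg C during dispensing.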
Active calls of the source: *; ! = repeats disagree; [ ] = remark or other dose. A selection: hits, their analogues and other compounds. The true share with any hit is near 2.4%. Unless noted, calls come from the whole dose curve. Potency is the fitted concentration of half-maximal effect.

Screening O=C(NCCN1CCN(c2ccccc2F)CC1)C1CCCN(S(=O)(=O)c2cnc[nH]2)C1 (stereo unspecified) returned AmpC nodet inh 3.98µM*[single pt active], AmpC inh det 9.5%, Anthrax LT inh -6.5% and SmPrx2 inh >57.
Screening CCOC(=O)CSCc1nc(-c2ccc(Cl)cc2)oc1C returned AmpC nodet inh 3.98µM*[single pt active], AmpC inh det 25.4%, Anthrax LT inh inconclusive and SmPrx2 inh >57.
Cc1ccc(Cl)cc1N1CCN(C(=O)c2cc3c(=O)n(C)c4ccccc4c3n2C)CC1 was read as AmpC nodet inh 3.98µM*[single pt active], AmpC inh det 12.7%, Anthrax LT inh -12.1% and SmPrx2 inh >57.
`C=C(C)[C@@H]1CN[C@H](C(=O)O)[C@H]1CC(=O)O` gave AmpC nodet inh -7.0%, AmpC inh det -0.8%, Anthrax LT inh 2.2% and SmPrx2 inh >57.
For O=C(NCc1ccc2c(c1)OCO2)c1ccc(CS(=O)(=O)c2ccc(Br)cc2)o1 the results were AmpC nodet inh 3.98µM*[single pt active], AmpC inh det 15.9%, Anthrax LT inh inconclusive and SmPrx2 inh >57.
CS(=O)(=O)N1CCC2(CCCN(C(=O)Nc3cccc(C#N)c3)C2)CC1 was read as AmpC nodet inh 39.6%, AmpC inh det -2.2%, Anthrax LT inh 4.3% and SmPrx2 inh >57.
For COc1cc(C2CC(=O)N3CN(Cc4ccco4)CSC3=C2C#N)ccc1OCc1ccccc1 (stereo unspecified) the results were AmpC nodet inh 3.98µM*[single pt active], AmpC inh det 9.4%, Anthrax LT inh inconclusive and SmPrx2 inh >57.
Screening C[C@@H]1C(=O)O[C@@H]2C[C@@]34[C@H]5C[C@@H](C(C)(C)C)[C@@]36[C@@H](OC(=O)[C@@H]6O)O[C@]4(C(=O)O5)[C@@]12O returned AmpC nodet inh -1.4%, AmpC inh det 3.9%, Anthrax LT inh inconclusive and SmPrx2 inh >57.
For CCN1CCCC1CNC(=O)c1cc2c(C)nc3ccccc3c2o1 (stereo unspecified) the results were AmpC nodet inh -8.9%, AmpC inh det -2.1%, Anthrax LT inh inconclusive and SmPrx2 inh >57.
`C#CCCCO/N=C1/C[C@@H](O)[C@@H](O)[C@@H]2[C@H]3C(=O)N(c4ccc(F)cc4F)C(=O)[C@@H]3CC[C@@H]12` gave Anthrax LT inh -3.2%[8 µM].
`CN1C[C@@H](CNC(=O)OCc2ccccc2)C[C@H]2c3cccc4c3c(cn4C)C[C@@H]21` gave AmpC nodet inh 73.3%, AmpC inh det -0.9%, Anthrax LT inh inconclusive and SmPrx2 inh >57.
O=C(Oc1ccccc1)N1CCC2(CC1)CCN(c1ccccn1)CC2 was read as AmpC nodet inh 92.1%, AmpC inh det -4.1%, Anthrax LT inh -20.6% and SmPrx2 inh >57.
Screening N[C@@H](Cc1c[nH]c2ccc([N+](=O)[O-])cc12)C(=O)O returned AmpC nodet inh -2.0%[5.75 µM], AmpC inh det -3.7%[5.75 µM], Anthrax LT inh 6.9%[8 µM] and SmPrx2 inh >57.
`CN(C)CCCN1C(=O)CSC1c1ccccc1` (stereo unspecified) gave AmpC nodet inh 3.16µM*[single pt active], AmpC inh det 10.7%, Anthrax LT inh -12.4% and SmPrx2 inh >57.
Screening Cc1nc(NC2CCCCC2)c2nc(-c3ccccc3)n(CCN3CCCC3)c2n1 returned AmpC nodet inh 90.5%, AmpC inh det 11.2% and Anthrax LT inh -24.0%.
For Cc1onc(-c2ccccc2)c1C(=O)Nc1ccc2c(c1)OCO2 the results were AmpC nodet inh -6.3%, AmpC inh det 4.1% and Anthrax LT inh -12.6%.
CO[C@H]1COC(=O)[C@H](C)NC(=O)C/C=C\[C@@H](C)[C@@H](NS(=O)(=O)c2ccc(C)cc2)COC(=O)[C@H](OCc2ccccc2)/C=C\[C@@H]1C was read as Anthrax LT inh 0.6%[8 µM].
Oc1ccc(Cl)cc1Cc1cc(Cl)cc(Cc2cc(Cl)ccc2O)c1O was read as AmpC nodet inh -18.4%[5.75 µM], AmpC inh det 1.6%[5.75 µM], Anthrax LT inh 3.98µM* and SmPrx2 inh >57.
Screening CC1=CS/C(=C(/C#N)C(=O)N2CCCCC2)N1c1ccccc1 returned AmpC nodet inh 5.0%, AmpC inh det -1.1% and Anthrax LT inh 1.7%.
CCOC(=O)C1C(=O)Oc2ccc3ccccc3c2C1C1CCOC1=O (stereo unspecified) was read as AmpC nodet inh 3.98µM*[single pt active], AmpC inh det 14.0%, Anthrax LT inh -10.5% and SmPrx2 inh >57.
`O=C1Cc2c([nH]c3ccc(Br)cc23)-c2ccccc2N1` gave AmpC nodet inh 15.8µM*!, AmpC inh det -3.6%, Anthrax LT inh -18.2% and SmPrx2 inh >57.
CCCC/C=C/C(NC(=O)OCc1ccccc1Cl)c1ccccc1 (stereo unspecified) was read as AmpC nodet inh -14.5%, AmpC inh det 1.7%, Anthrax LT inh -22.3% and SmPrx2 inh >57.
For O=C(CN1CCN(c2ccccc2)CC1)Nc1nnc(-c2ccccc2)s1 the results were AmpC nodet inh -8.5%, AmpC inh det -2.2%, Anthrax LT inh -1.0% and SmPrx2 inh >57.
`C/C=C/C=C/C=O` gave AmpC nodet inh -5.3%, AmpC inh det 5.1% and Anthrax LT inh 9.7%.
For COc1ccc(OCCC(=O)NC2=NCCS2)cc1 the results were AmpC nodet inh -1.5%, AmpC inh det -5.1%, Anthrax LT inh 13.7% and SmPrx2 inh >57.
`CC(C)CN1CC2(CCN(S(=O)(=O)c3ccccc3)CC2)C1` gave AmpC nodet inh -10.0%, AmpC inh det -1.1%, Anthrax LT inh 0.0% and SmPrx2 inh >57.
`Cc1cc(C)n(-c2ccc(C(=O)OCC(=O)NCc3ccco3)cc2)n1` gave AmpC nodet inh 32.1%, AmpC inh det -1.5%, Anthrax LT inh 5.8% and SmPrx2 inh >57.
Screening CCCn1c(-c2ccc(F)cc2)nc2c(NCCCCN3CCCC3)nc(C)nc21 returned AmpC nodet inh 56.5%, AmpC inh det 13.9% and Anthrax LT inh -20.4%.
For CCCC[C@@H]1C[C@H]1C(NC(=O)c1ccco1)c1ccc(Cl)cc1 (stereo partly specified) the results were AmpC nodet inh 10µM*[single pt active], AmpC inh det -4.0%, Anthrax LT inh inconclusive and SmPrx2 inh >57.
CCOC(=O)N1CCN(c2c(N3CCC(N4CCCCC4)CC3)c(=O)c2=O)CC1 was read as AmpC nodet inh 3.98µM*[single pt active], AmpC inh det 12.0%, Anthrax LT inh 10.8% and SmPrx2 inh >57.
For Cc1nonc1NC(=O)CSc1nc2cc(Cl)ccc2c2c1CCCC2 the results were AmpC nodet inh 12.6µM*, AmpC inh det -3.6%, Anthrax LT inh -20.2% and SmPrx2 inh >57.
CCOC(=O)c1c(C)n(C)c2ccc(OCC(O)Cn3nc(C)c(Br)c3C)cc12 (stereo unspecified) was read as AmpC nodet inh 110.4%, AmpC inh det 1.0%, Anthrax LT inh 10µM* and SmPrx2 inh >57.
For CCCC[C@@H]1C[C@H]1C(NC(=O)c1ccco1)c1ccc(-c2ccccc2)cc1 (stereo partly specified) the results were AmpC nodet inh 12.6µM*[single pt active], AmpC inh det -3.3%, Anthrax LT inh -9.5% and SmPrx2 inh >57.

Compound activity deposited in PubChem by National Center for Advancing Translational Sciences (NCATS).
